pCIP destab: p/CIP protein destabilization. Q05BA5. F442A p/CIP-EGFP cells, EGFP fluorescence, 16 h. decrease of EGFP signal, % at 10 µM. actives 0.01% (n = 290,000);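 active = EGFP signal decrease of at least 30% at 10 µM or well 3 SD below plate mean, unless failing retest; inactive = the rest, including hits failing retest or dose response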
Target sequence (Q05BA5 1-1403): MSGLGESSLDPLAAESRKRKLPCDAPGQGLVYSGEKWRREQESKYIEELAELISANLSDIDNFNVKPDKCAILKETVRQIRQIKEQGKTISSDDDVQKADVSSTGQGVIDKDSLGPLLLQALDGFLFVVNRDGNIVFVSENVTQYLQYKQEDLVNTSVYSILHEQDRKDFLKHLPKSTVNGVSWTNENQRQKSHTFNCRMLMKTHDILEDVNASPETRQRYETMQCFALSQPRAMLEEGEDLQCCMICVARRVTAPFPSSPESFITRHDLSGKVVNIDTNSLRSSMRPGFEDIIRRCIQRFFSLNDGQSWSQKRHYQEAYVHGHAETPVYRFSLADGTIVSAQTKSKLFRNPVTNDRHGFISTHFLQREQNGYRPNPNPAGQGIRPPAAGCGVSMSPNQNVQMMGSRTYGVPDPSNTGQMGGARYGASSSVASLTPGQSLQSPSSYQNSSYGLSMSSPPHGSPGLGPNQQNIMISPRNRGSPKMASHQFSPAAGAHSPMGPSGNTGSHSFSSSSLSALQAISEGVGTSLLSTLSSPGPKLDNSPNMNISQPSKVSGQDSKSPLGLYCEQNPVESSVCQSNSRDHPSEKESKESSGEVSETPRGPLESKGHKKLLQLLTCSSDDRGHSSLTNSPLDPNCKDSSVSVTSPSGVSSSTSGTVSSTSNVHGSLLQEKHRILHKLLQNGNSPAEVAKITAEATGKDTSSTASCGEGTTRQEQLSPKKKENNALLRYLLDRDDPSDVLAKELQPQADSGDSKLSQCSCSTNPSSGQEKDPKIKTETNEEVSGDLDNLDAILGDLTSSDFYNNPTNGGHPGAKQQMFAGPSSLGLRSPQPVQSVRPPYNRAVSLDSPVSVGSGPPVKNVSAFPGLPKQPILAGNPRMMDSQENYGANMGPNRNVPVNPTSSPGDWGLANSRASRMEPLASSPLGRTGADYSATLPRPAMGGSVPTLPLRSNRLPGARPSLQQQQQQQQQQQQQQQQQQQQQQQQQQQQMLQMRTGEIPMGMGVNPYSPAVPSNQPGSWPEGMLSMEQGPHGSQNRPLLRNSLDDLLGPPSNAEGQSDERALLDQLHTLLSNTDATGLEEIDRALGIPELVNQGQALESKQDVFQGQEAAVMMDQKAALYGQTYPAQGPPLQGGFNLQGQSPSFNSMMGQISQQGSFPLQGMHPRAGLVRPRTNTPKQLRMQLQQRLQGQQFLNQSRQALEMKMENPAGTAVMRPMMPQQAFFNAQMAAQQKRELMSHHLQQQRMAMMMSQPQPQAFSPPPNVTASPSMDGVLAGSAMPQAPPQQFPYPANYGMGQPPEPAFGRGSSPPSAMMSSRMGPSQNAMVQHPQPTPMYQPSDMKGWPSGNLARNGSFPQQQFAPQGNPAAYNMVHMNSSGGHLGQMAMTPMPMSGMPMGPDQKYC
HSP90 refold inh: inhibitors of HSP90 luciferase refolding in rabbit reticulocyte lysate. inhibition, % at 5.6 µM. actives 0.91% (n = 290,000). luciferase refolding luminescence, 3 h. AID 1789;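 active = inhibition above the screen-wide mean plus 3 SD, computed separately per campaign, cut at about 16% in these data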;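 also: 0% = DMSO wells and 100% = 60 µM geldanamycin wells; inhibitors lower the luminescence because luciferase stays unfolded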
NALP1 yeast inh: inhibitors of NALP1 inflammasome in yeast; S. cerevisiae NALP1/ASC/caspase-1 growth, X-gal OD620, 72 h; inhibition, % at 10 µM; actives 0.61% (n = 280,000); AID 2071; in the data active = inhibition mostly above about 24%, no sharp cut-off; inactive = mostly below about 32%
Hsp70 act: Hsp70 transcriptional activation, primary screen | HeLa Hsp70 promoter luciferase reporter, luminescence; scaled: vehicle 0, proteasome-inhibitor control 100% | actives 0.04% (n = 200,000) | activation, % at 10 µM;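 active = activation above the mean across all tested compounds plus 3 SD, cutoff set per campaign, cut at about 5.5% in these data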;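 also: 100% = MG132 at 30 µM as the positive control and 0% = DMSO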
HSF1 inh: HSF1 inhibition; actives 0.77% (n = 300,000); NIH3T3-HGL HSE-luciferase, MG132-induced, luminescence 8 h; hits give low values; activity change, negative = inhibition, % at 7.5 µM (by protocol);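 active = more than half of replicate wells show activity change below -50%, luminescence cut by over half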;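 also: luciferase reports HSF-1 transcriptional activity via heat shock element; 0% = median of DMSO wells and -100% = zero luminescence signal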
HSF1 activator: increases HSF-1 driven luciferase reporter signal; NIH3T3-HGL HSF-1 luciferase reporter, MG132, 8 h; 100% = twice DMSO control signal; activation, % at 9 µM; actives 1.7% (n = 300,000);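 active = mean replicate activation of at least 50% with a set share of replicates each reaching 50%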;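 also: 0% = median of the neutral control wells and 100% = twice that signal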
* = called active by the depositor; / = no result shown. Shown are actives, neighbours in structure and some others; about 3.8% of the full set was active somewhere.

SMILES | pCIP destab | HSP90 refold inh | NALP1 yeast inh | Hsp70 act | HSF1 inh | HSF1 activator
C/C(=N\NC(=O)c1csc(C)c1C)c1ccco1 | -3 | -5 | 3 | 0 | 46 | 63*
Cc1ccc(S(=O)(=O)NCc2ccco2)cc1C | -18 | -3 | 24 | 0 | 1 | -10
O=C(/C=C/c1c(F)cccc1Cl)Nc1nc2ccccc2[nH]1 | 1 | 2 | 10 | 0 | 18 | 63*
Cc1ccc2nc3sc(C(=O)NCc4ccco4)c(N)c3cc2c1 | -2 | 2 | 2 | 0 | 52 | 85*
O=C(NCc1ccccc1Cl)c1ccc2c(c1)OCO2 | 2 | 5 | 20 | / | -1 | -5
COc1ccc(CNC(=O)CN(Cc2ccc(C)cc2)C(=O)c2csnn2)cc1 | -26 | 3 | 8 | / | 9 | 0
N/C(=N\OC(=O)/C=C/c1ccccc1Cl)c1cccnc1 | -8 | -5 | -20 | / | 37 | 57*
O=C(NCCCN1CCOCC1)C(=O)N/N=C/c1ccccc1O | -13 | -2 | -18 | / | -3 | -20
Cc1ccc(SCC(=O)OCC(=O)N(C)CC(=O)Nc2ccc(F)cc2)cc1 | / | / | / | / | -3 | 4
Cc1ccc(C)c(OCC(=O)Nc2c[nH]c(=O)[nH]c2=O)c1 | 11 | 1 | 11 | 0 | 0 | 2
Cc1nnc(-c2ccccc2)nc1N(C)C | 20 | 0 | 6 | 0 | -1 | 24
CC1(C)CC(=O)C(C(C2=C(O)CC(C)(C)CC2=O)c2ccc(Br)s2)C(=O)C1 (stereo not drawn) | -4 | -2 | 24 | 0 | 102 | 124*
O=C1C(N2CCOCC2)=C(n2nnc3ccccc32)C(=O)c2ccccc21 | -18 | 41* | 10 | 0 | 33 | 48
CNC(=S)N(CCN(C)C)Cc1cc2cc3c(cc2[nH]c1=O)OCO3 | -12 | -1 | 17 | / | 4 | 2
O=C(/C=C/c1ccccc1Cl)Nc1cccnc1 | 4 | 6 | 5 | / | 28 | 58*
Cc1cccc(C)c1N1CCN(S(=O)(=O)c2ccc(F)cc2)CC1 | -3 | 0 | -12 | 0 | 14 | 55*
COc1ccc(-c2nn(-c3ccccc3)cc2/C=C(\CC(=O)O)c2nc3ccccc3s2)cc1OC | -1 | -2 | 20 | 0 | -70* | -78
Cc1cc(C)n(-c2ccc(C(=O)Nc3nc4ccccc4s3)cc2)n1 | -8 | -5 | 8 | 0 | 9 | 22
O=C(CCc1ccccc1)NNC(=O)Nc1ccc(F)c(Cl)c1 | -19 | 6 | 6 | / | -1 | -9
Cc1ccc2[nH]c3c(c2c1)CC/C(=C/c1ccccc1)C3=O | -1 | 15 | 23 | 0 | 35 | 62*
Cc1cc(OCC(=O)N2CCC(C(N)=O)CC2)c2c(C)cc(=O)oc2c1 | -6 | -3 | 11 | / | 0 | 2
C/C(=C\C(=O)c1ccccc1)NCc1ccc(F)cc1 | -5 | 4 | 19 | 0 | 27 | 65*
Cc1ccc(S(=O)(=O)NC(N)=NCCc2ccc(Cl)cc2)cc1C | -21 | -2 | 21 | 0 | -4 | -7
Oc1ccc(CN2CCC(Cc3ccccc3)CC2)c2cccnc12 | -19 | 4 | 31* | 0 | -30 | -36
Cc1nonc1NC(=O)CSc1nnc(-c2ccoc2C)n1-c1cccc(Cl)c1 | 2 | 1 | 44* | 0 | 2 | 9
SMILES | pCIP destab | HSP90 refold inh | NALP1 yeast inh | Hsp70 act | HSF1 inh | HSF1 activator
Cc1ccc(NC(=S)N2CCCCC2CO)cc1C (stereo not drawn) | 2 | -5 | 3 | 0 | 2 | -9
CC1(C)C(C=C(Cl)Cl)C1C(=O)Nc1ccc([N+](=O)[O-])cc1 (stereo not drawn) | -6 | 4 | 57* | 0 | / | /
CCNc1nc(NC(C)C)nc(NC(C)(C)C)n1 | -14 | -3 | 30* | 0 | -10 | 9
O=C(O)c1nccnc1C(=O)NCCc1c[nH]c2ccccc12 | -4 | -1 | 8 | 0 | 2 | -5
Cc1cc(N/N=C/c2ccc([N+](=O)[O-])o2)nc2ccccc12 | 2 | 6 | 7 | 0 | 43 | 65*
Nc1ccc(C(=O)Nc2nc3ccccc3s2)cc1 | -10 | 5 | 51 | 0 | 33 | 57*
O=C(O)CSCc1nc2cccnc2n1C1CCCCC1 | -14 | 3 | 10 | / | -1 | -2
O=C(CSc1ccc(Br)cc1)Nc1ccccc1N1CCOCC1 | 6 | 1 | 8 | / | -77* | -82
O/N=C/c1ccc(OCc2ccccc2F)c(Cl)c1 | 2 | -3 | 26 | 0 | 41 | 84*

Screening results as filed in PubChem.
